Laboratory results published in PubChem BioAssay AID1851 (National Center for Advancing Translational Sciences (NCATS), 2009).
“And” between values parts separate entries of the source, which are not always exact repeats. Equal entries are not always repeated. The whole screen tested about 16,000 compounds, of which about 5,700 (36%) were called active. Inconclusive results (about 24%) are left out. Calls follow the shape of the dose curve; as a rule, active = well fitted curve in the direction sought with a large enough effect; inconclusive = small, poorly fitted or top-dose-only effect, or effect the other way; inactive = no such curve, though single readings can be large or run the other way. Some of the results follow.

biological target: Cytochrome P450 1A2 (Homo sapiens) (UniProt P05177); test: Cytochrome panel assay with activity outcomes; details: recombinant CYP, pro-luciferin dealkylation, luminescence, p450-cyp1a2; series mostly up to 57.1 µM
Sequence (P05177 whole entry, looked up): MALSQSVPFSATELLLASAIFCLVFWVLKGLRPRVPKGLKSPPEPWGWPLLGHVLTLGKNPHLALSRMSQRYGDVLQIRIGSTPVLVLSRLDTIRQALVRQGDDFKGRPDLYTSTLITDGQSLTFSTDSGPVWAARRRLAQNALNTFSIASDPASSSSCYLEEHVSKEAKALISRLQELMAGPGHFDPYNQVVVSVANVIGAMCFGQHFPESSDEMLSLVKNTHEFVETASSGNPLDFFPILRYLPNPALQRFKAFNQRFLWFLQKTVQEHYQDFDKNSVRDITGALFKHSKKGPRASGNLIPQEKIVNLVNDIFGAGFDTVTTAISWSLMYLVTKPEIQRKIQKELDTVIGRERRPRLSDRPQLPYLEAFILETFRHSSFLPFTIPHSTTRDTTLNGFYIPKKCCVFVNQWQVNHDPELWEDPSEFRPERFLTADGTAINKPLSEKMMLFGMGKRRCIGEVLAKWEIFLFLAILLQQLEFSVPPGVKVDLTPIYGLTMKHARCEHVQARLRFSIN
% is scaled to controls: 0 for no effect and ±100 for the full control effect.

AC50, inactive:
CCN1CCN(C(=O)N[C@H](C(=O)N[C@@H]2C(=O)N3[C@@H]2SC(C)(C)[C@@H]3C(=O)O)c2ccccc2)C(=O)C1=O
Cc1ccc(-n2ccnc2SCC(=O)N(CC(C)C)C2CCS(=O)(=O)C2)c(C)c1 (configuration not stated)
COC(=O)C(CCSC)NC(=O)c1cccc([N+](=O)[O-])c1 (configuration not stated)
Cc1ccc[n+](CC(=O)c2cc3ccccc3oc2=O)c1
C[C@]12C=CC(=O)C=C1CC[C@@H]1[C@H]3C[C@@H](O)[C@](O)(C(=O)CO)[C@@]3(C)C[C@H](O)[C@]12F
CN(C(=O)CC(NC(=O)c1ccccc1)(c1ccccc1)c1ccccc1)c1ccccc1
CCc1c(C)c(C#N)c2nc3ccccc3n2c1Nc1c(C)n(C)n(-c2ccccc2)c1=O
CCCCN(C)CCCNC(=O)CS(=O)Cc1nc(-c2ccc(OC)c(OC)c2)oc1C (configuration not stated)
C[C@@]12CC[C@@H]3c4ccc(O)cc4CC[C@H]3[C@H]1C[C@@H](O)[C@H]2O
COc1ccccc1N(CC(=O)NCC1CCCO1)C(=O)CNS(=O)(=O)c1ccc(C)cc1 (configuration not stated)
C/C(=N\N=C1\NC(=O)CC(C(=O)O)S1)c1cccs1 (configuration not stated)
NC(=O)C1(N2CCCCC2)CCN(C(=O)c2ccc(-n3cnnn3)cc2)CC1
Cc1n[nH]c(=O)nc1NCc1ccccc1Cl
CC(C)(C)N(NC(=O)Nc1ccccc1)C(=O)c1ccccc1Cl
Cc1cccc(C(=O)NC2CCN(C(=S)NCc3ccco3)CC2)c1
Cc1ccc(-c2nn3c(C)nnc3c3ccccc23)cc1S(=O)(=O)NCCN1CCOCC1
N[C@H](CCCC(=O)O)C(=O)O
CC[C@@H]1OC(=O)[C@H](C)[C@H](O[C@@H]2C[C@](C)(OC)[C@H](O)[C@H](C)O2)[C@H](C)[C@H](O[C@@H]2O[C@@H](C)C[C@@H](N(C)C)[C@@H]2O)[C@](C)(O)C[C@H](C)C(=NOCOCCOC)[C@H](C)[C@H](O)[C@]1(C)O
Cn1c(CNS(=O)(=O)c2ccc(Cl)cc2)n[nH]c1=S
O=S(=O)(/N=C(/Nc1ccc(F)cc1F)c1ccc(Cl)cc1)c1ccccc1
CCN1CCC[C@H]1CNC(=O)c1cc(S(N)(=O)=O)ccc1OC
CCC(=O)O[C@@]1(C(=O)CCl)[C@@H](C)C[C@@H]2[C@H]3CCC4=CC(=O)C=C[C@@]4(C)[C@]3(F)[C@@H](O)C[C@@]21C
Cc1cccc(Cc2c(C)nc3nc(SCC(=O)NCc4ccco4)nn3c2C)c1
Cc1cccc(Oc2coc3cc(OC(=O)c4cc5ccccc5oc4=O)ccc3c2=O)c1
CC1(C)S[C@@H]2[C@H](NC(=O)[C@@H](N)c3ccccc3)C(=O)N2[C@H]1C(=O)O[C@H]1OC(=O)c2ccccc21
CCCOc1ccc(/C=C/C(=O)Nc2ccc([N+](=O)[O-])cc2C)cc1OC
CC[C@@H](C)[C@H]1O[C@]2(CC[C@@H]1C)C[C@@H]1C[C@H](C/C=C(/C)[C@H](O[C@@H]3C[C@H](OC)[C@H](O[C@@H]4C[C@H](OC)[C@@H](O)[C@H](C)O4)[C@H](C)O3)[C@@H](C)/C=C\C=C3CO[C@@H]4[C@H](O)C(C)=C[C@@H](C(=O)O1)[C@]34O)O2 (tested in a mixture with another compound)
CCN1C(=O)CC(N2CCN(CC(=O)NC(C)C)CC2)C1=O (configuration not stated)
COc1ccc(CC(=O)NC(=S)Nc2ccc(S(=O)(=O)NC(C)(C)C)cc2)cc1
C[C@@H]1Cc2ccccc2N1NC(=O)c1ccc(Cl)c(S(N)=O)c1 (some centres not stated)

AC50, active:
O=S(=O)(c1ccccc1)N1CCC[C@@]2(CCN(Cc3nccs3)C2)C1 15800 nM
CCc1c(C)nc2ccc(Br)cc2c1Cl 316 nM
CN1CCN(c2ncc3nc(-c4cn(C)c5ccccc45)c(=O)n(CCC#N)c3n2)CC1 15800 nM
O=C(Cn1cc(C(=O)c2ccco2)c2ccccc21)NCc1ccco1 11200 nM
CS(=O)(=O)c1cnc2c(-c3ccc(F)cc3)cnn2c1N 3550 nM
O=c1cnc2cnc(Nc3ccccc3)nc2n1C1CC1 631 nM
O=c1oc2cc(Oc3c([N+](=O)[O-])cc(C(F)(F)F)cc3[N+](=O)[O-])ccc2c2c1CCCC2 3160 nM
C[C@@H](Cc1cccc(C(F)(F)F)c1)NCCOC(=O)c1ccccc1 794 nM
COC(=O)CSc1ccc(C#N)c(SCC(=O)OC)c1 25100 nM
COc1ccc(-c2cc(C3CCN(c4cc(Cl)nc(N)n4)CC3)[nH]n2)cc1 15800 nM
C=CCOC(=O)/C(=C\c1cccc2ccccc12)NC(=O)c1ccccc1 7080 nM
CN(Cc1ccco1)c1ncncc1-c1ccoc1 15800 nM
CCOC(=O)c1c(C)nc2c(c1-c1ccccc1)C(=O)CCC2 282 nM
CCOc1cc(-c2noc(N)c2C#N)cc(OCC)c1OCC 141 nM
CNc1nc(-c2c(C)noc2C)nc2ccccc12 50.1 nM
COc1ccc(N2CCC(CNC(=O)Nc3ccc(OC)cc3OC)C2)cc1 (configuration not stated) 12600 nM
N#Cc1cccc(-c2nc(Nc3ccncc3)c3ccccc3n2)c1 631 nM
COc1ccc2cc(CCNC(=O)C3CC3)c(=O)[nH]c2c1 12600 nM
CSc1nc(N)nc(-c2cccs2)c1C#N 2000 nM
COc1ccccc1NC(=O)Nc1nc(-c2cccnc2)nc2ccccc12 2510 nM
O=C(Nc1ccccc1)c1ccccc1CC[N+](=O)[O-] 15800 nM
O=C(O)c1c(Cl)c(Cl)c(Cl)c(Cl)c1C(=O)Nc1ccc2cn[nH]c2c1 200 nM
Cc1ccc2nc(Nc3ccccc3O)nc(-c3ccccc3)c2c1 1780 nM
C=CCSc1nn2c(=O)c3ccccc3nc2s1 1000 nM
O=C(N/N=C/c1ccc([N+](=O)[O-])s1)c1ccccc1Br 15800 nM
CCOc1ccc(-c2cc(CCCC(=O)NCCc3ccc(OC)c(OC)c3OC)no2)cc1 63.1 nM
CCn1c(-c2ccoc2C)n[nH]c1=S 22400 nM
Cn1nc(C(=O)NC2CCCCC2)c2ccccc2c1=O 12600 nM
CSc1ccc(NC(=O)NCCN2CCc3ccccc3C2)cc1 14100 nM
Cc1cccc(Oc2ncc(-c3ccc(Cl)cc3)cn2)c1C 2240 nM
NC(=O)CN1CCN(c2nc(-c3ccc(F)cc3)cs2)CC1 2510 nM
COCC(=O)Nc1ccc(-c2cn3cccnc3n2)cc1 7080 nM
COc1cccc(-c2ccc3ncnc(NCc4cnc(C)cn4)c3c2)c1 2510 nM
COc1ccc2[nH]cc(CCNc3ncnc4ccc(-c5cccnc5)cc34)c2c1 79.4 nM
CCC(=O)Nc1cccc(NC(=O)c2cccc([N+](=O)[O-])c2)c1 7080 nM
Cc1ccc(Oc2nc(-c3ccccc3)ncc2S(C)(=O)=O)cc1 2820 nM
CN(C)C(=O)c1ccc(-c2nccc(NCc3cccs3)n2)cc1 15800 nM
C=CCc1ccccc1OC[C@H](O)CNC(C)C 3160 nM
COc1ccc(C(=O)Nc2cc(OC)cc(OC)c2)cc1 12600 nM
CC1CCN(CCOc2cc(Cl)ccc2Cl)CC1 8910 nM
CN(Cc1ccco1)c1ncncc1-c1ccccc1Cl 25100 nM
O=C(NC1CCCCCC1)c1cccs1 5010 nM
Cc1cc2nc(CCN(C(=S)NCC(C)C)C3CCCC3)[nH]c2cc1C 3160 nM
COc1ccccc1CNc1ncnc2ccc(-c3ccc(N(C)C)cc3)cc12 794 nM
COc1ccc(CCCO[C@@H](Cn2ccnc2)c2ccc(OC)cc2)cc1 15.8 nM
Cc1nc(SCC(=O)c2ccc(F)cc2)c([N+](=O)[O-])[nH]1 6310 nM
C=CCc1cccc2cc(C(=O)N(CC)CC)c(=O)oc12 1410 nM

activity, negative = inhibition, inactive:
O=C(O)CCCCn1ccc(=O)[nH]c1=O -6.18% [at 11.4 µM]
FC(F)(F)c1nc(SCc2ccc(Cl)cc2)n[nH]1 -18.8% [at 2.29 µM]
CC(C)=CCC/C(C)=C/CO/N=C1/C[C@@H](O)[C@@H](O)[C@@H]2[C@@H]3C(=O)N(C(C)(C)C)C(=O)[C@H]3CC[C@@H]12 -0.662% [at 11.4 µM]
CCCNC(=O)OC[C@@H]1O[C@H](CCO/N=C\[C@@H](C)[C@H](OCc2ccccc2)C(C)C)C=C[C@@H]1Oc1ccc(OC)cc1 -5.94% [at 11.4 µM]
CO/N=C(\C)CCN1CCCCc2nc(C)c(C)cc21 -3.72% [at 11.4 µM]
OCCSCc1ccccc1 -13% [at 11.4 µM]
CC(CCN)(CCN)[N+](=O)[O-] -10.4% [at 11.4 µM]
O=C1[C@H]2[C@H]3[C@H](O)[C@H](O)C/C(=N/OCc4ccccc4)[C@@H]3CC[C@@H]2C(=O)N1Cc1ccc2c(c1)OCO2 -8.98% [at 11.4 µM]
CN1CCc2nc(N)nc(-c3nc(N)nc4c3CN(C)CC4)c2C1 -3.87% [at 2.29 µM]
O=C(O)[C@@H](Cc1c[nH]c2ccccc12)C(=O)NO -20.4% [at 11.4 µM]
N[C@@H](CSCc1ccccc1)C(=O)O -9.6% [at 11.4 µM]
COc1cccc([C@@H]2Oc3ccc(OC)cc3C(=O)[C@H]2O)c1 2.62% [at 11.4 µM]
C#CCCCO/N=C1/C[C@@H](O)[C@@H](O)[C@@H]2[C@@H]3C(=O)N([C@@H](C)c4ccccc4)C(=O)[C@H]3CC[C@@H]12 -1.14% [at 11.4 µM]
Cc1ccnc(NS(=O)(=O)c2ccc(N=[N+]=[N-])cc2)n1 -6.01% [at 11.4 µM]
CO[C@@H]1COC(=O)[C@H](Cc2ccccc2)NC(=O)C/C=C\[C@@H](C)[C@H](OC)COC(=O)[C@@H](C)NC(=O)C/C=C\[C@H]1C -3.56% [at 11.4 µM] and 1.16% [at 11.4 µM]
